Experiment [1] is described as follows: AP1 Signaling Pathway (AID 357). Also: % is scaled to controls: 0 for no effect and ±100 for the full control effect. Particulars: ME-180 AP-1-bla reporter, EGF-induced, beta-lactamase ratio, 5 h; at 17.2 µM (top of the series) unless noted. A digest of the protocol: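 AP-1-bla ME-180 cells with beta-lactamase reporter under AP-1 response element, stimulated with EC50 EGF; compounds titrated, 5 hours at 37 degrees Celsius. CCF4 read at 460/530 nm ratio; positive and negative modulators judged by AC50.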

Experiment [2] can be described thus: Stat Signaling Pathway (AID 446).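 Also: ME-180 cervical cancer cells given 40 pM IL-6 alongside compound; SIE-controlled beta-lactamase reporter measured as 460/530 nm FRET emission ratio; % is scaled to controls: 0 for no effect and ±100 for the full control effect.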 Particulars: ME-180 (cervical carcinoma) SIE beta-lactamase reporter, IL-6 stimulated, 5 h; at 17.2 µM (top of the series) unless noted. A digest of the protocol: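 FRET read-out (405 nm excitation, 460/530 nm emission) of a beta-lactamase reporter under a STAT-inducible element in ME-180 cervical carcinoma cells. Cells with compound receive 40 pM IL-6 for 5 h. Values are normalised to AC90 stimulation and AC90 JAK-inhibitor controls.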

Experiment [3] deals with Glucocorticoid receptor (Homo sapiens) (UniProt P04150). Nature of the experiment: GR-GFP Redistribution (AID 450;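 active = compounds whose dose series gives a full or clear partial fitted curve of increased nuclear translocation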; also: potency is read from the fitted curve at half-maximal effect).
Glucocorticoid receptor (Homo sapiens), sequence (P04150 whole entry, looked up, the tested form may be a part): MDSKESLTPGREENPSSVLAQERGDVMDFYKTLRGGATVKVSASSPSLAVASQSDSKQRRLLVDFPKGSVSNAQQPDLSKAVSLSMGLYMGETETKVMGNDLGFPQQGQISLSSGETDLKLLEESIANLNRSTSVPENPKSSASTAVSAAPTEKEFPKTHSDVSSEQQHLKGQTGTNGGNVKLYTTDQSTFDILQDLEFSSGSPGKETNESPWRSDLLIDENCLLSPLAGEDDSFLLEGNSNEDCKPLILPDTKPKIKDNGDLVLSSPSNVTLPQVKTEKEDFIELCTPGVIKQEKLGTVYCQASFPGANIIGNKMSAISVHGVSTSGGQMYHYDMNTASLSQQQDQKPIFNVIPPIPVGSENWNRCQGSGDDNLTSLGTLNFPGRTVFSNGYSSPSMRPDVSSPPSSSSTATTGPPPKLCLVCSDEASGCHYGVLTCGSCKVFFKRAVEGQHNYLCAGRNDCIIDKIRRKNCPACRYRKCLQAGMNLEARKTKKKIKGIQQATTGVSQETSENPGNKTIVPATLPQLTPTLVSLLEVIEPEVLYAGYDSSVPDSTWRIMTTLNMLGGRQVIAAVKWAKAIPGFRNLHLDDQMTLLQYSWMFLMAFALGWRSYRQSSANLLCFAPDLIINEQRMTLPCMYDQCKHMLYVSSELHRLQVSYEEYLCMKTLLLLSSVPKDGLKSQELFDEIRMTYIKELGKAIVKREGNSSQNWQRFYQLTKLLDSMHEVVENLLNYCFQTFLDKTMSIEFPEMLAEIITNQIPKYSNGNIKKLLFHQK
For experiment [4] the target is unchanged. Nature of the experiment: GR-EFC Redistribution (AID 451; calls by dose curve; also: potency is read from the fitted curve at half-maximal effect). Particulars: CHO-K1 GR-EFC translocation, beta-gal luminescence, 2 h. A digest of the protocol: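 Translocation of GR-ED fusion to nuclear EA restores b-gal, read by luminescence after 1 h room-temperature detection. Engineered CHO-K1 biosensor cells, 1,000/well, exposed 2 h at 37 C to titrations up to 46 uM final.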

Experiment [5] concerns the target Mitogen-activated protein kinase 10 (Mus musculus) (UniProt Q61831). Nature of the experiment: JNK3 AlphaScreen Assay (AID 530).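 Also: kinase came from lysate of stimulated human HepG2 cells; signal reports phosphorylation of biotinylated GST-cJun 1-79 at Ser73 with 10 µM ATP; % is scaled to controls: 0 for no effect and ±100 for the full control effect.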 An outline of the steps:
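Kinase buffer: 20 mM Tris-HCl pH 7.6, 10 mM MgCl2, 1 mM DTT, 0.1 mM Na3VO4, 0.01% Tween-20; ATP 10 uM. Substrate biotin-GST-cJun(1-79), enzyme from activated HepG2 lysates. Detection by Ser73 phospho-antibody AlphaScreen.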

The target of experiment [6] is 3',5'-cyclic-AMP phosphodiesterase 4B (Homo sapiens) (UniProt Q07343). In words: qHTS Assay for Inhibitors of PDE-IV (AID 607; active = well fitted activation curve with a large enough effect in the main read-out, with a control signal flat, not every such curve was filed as active; also: % of control where 0% means no effect). A digest of the protocol:
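Cell-based read-out of cAMP via a modified cyclic nucleotide-gated channel and membrane potential dye (535/590 nm) in HEK293 cells expressing PDE4 endogenously. Compounds tested up to 22.9 uM final; 100 uM RO 20-1724 reference.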
A general note: qHTS replaces the single test concentration by a dilution series.

For experiment [7], the target named is Cytochrome P450 3A4 (Homo sapiens) (UniProt P08684). Nature of the experiment: qHTS Assay for Activators of Cytochrome P450 3A4 (AID 885; active = well fitted curve in the direction sought with a large enough effect; an effect the other way counts as inactive or inconclusive; also: nearly all actives have a fitted effect of over 65% in size). A digest of the protocol:
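Luminescent readout of luciferin formed from 25 uM Luciferin-PPXE (KM level) by 20 nM CYP3A4 in 200 mM KPO4, with 60 min NADPH-driven reaction at room temperature after 10 min compound exposure. Ketoconazole (57 uM) defined 100% inhibition.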

For experiment [8], the target named is Guanine nucleotide-binding protein G(i) subunit alpha-1 (Homo sapiens) (UniProt P63096). Nature of the experiment: qHTS Assay for Inhibitors of RGS12 GoLoco Motif Activity (Green Fluorophore) (AID 879; active = well fitted curve in the direction sought with a large enough effect; an effect the other way counts as inactive or inconclusive;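 also: 0% = labeled peptide with Gαi1 and full inhibition = labeled peptide alone without protein; negative values mean loss of peptide binding seen as reduced polarization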). A digest of the protocol: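 A drop in FITC polarization marked displacement of the FITC-tagged RGS12 GoLoco peptide (10 nM) from Gαi1 (50 nM). Compounds were incubated 10 min at room temperature in Tris pH 7.5 buffer containing 150 mM NaCl, 0.1 mM GDP and 0.05% NP40; unlabeled peptide titration served as control.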
Guanine nucleotide-binding protein G(i) subunit alpha-1 (Homo sapiens), sequence (P63096 whole entry, looked up): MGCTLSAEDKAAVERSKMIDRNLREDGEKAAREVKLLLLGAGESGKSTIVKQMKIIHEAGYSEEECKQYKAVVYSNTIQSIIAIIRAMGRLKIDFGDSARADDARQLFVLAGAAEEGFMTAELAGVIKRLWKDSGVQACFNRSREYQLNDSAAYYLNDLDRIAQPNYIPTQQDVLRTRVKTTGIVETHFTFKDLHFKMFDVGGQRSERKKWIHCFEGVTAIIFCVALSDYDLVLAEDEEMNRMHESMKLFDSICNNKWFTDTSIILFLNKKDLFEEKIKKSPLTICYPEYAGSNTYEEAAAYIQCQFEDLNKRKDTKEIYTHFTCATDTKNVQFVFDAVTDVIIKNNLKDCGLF

The nature of experiment [9]: qHTS Assay for Identification of Small Molecule Antagonists for NFkB Signaling Pathway (AID 895; active = well fitted inhibition curve with a large enough effect in the signal ratio, with a control signal flat, not every such curve was filed as active; the % refers to the signal ratio; also: % is scaled to controls: 0 for no effect and ±100 for the full control effect). An outline of the steps:
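Beta-lactamase reporter read-out (460 and 530 nm emission ratio, 405 nm excitation, 2 hrs substrate loading RT) after 5 hr stimulation with 10 pM TNF alpha in compound-treated NFkB-bla ME-180 cells in low-serum medium.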

Experiment [10] addresses Muscarinic acetylcholine receptor M1 (Rattus norvegicus) (UniProt P08482). In words: qHTS Assay for Antagonists of Acetylcholine Muscarinic M1 Receptor: Kinetic Measurement of Intracellular Calcium Response (AID 943; active = well fitted curve in the direction sought with a large enough effect; an effect the other way counts as inactive or inconclusive; also: potency is read from the fitted curve at half-maximal effect; nearly all actives have a fitted effect of over 75% in size). An outline of the steps: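 Read-out: peak over basal Fluo-4 fluorescence, kinetic at 1 Hz for 4 min after EC80 carbachol (100 nM final). Rat M1-CHO cells, dye loaded 1 h at 37C, compound added 10 min before agonist.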

Experiment [11] deals with Pyruvate kinase (Leishmania mexicana) (UniProt Q27686). Nature of the experiment: qHTS Validation Assay for Inhibitors of Leishmania Mexicana Pyruvate Kinase (AID 945; active = well fitted curve in the direction sought with a large enough effect; an effect the other way counts as inactive or inconclusive;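 also: 0% = DMSO only neutral control wells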). An outline of the steps:
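qHTS eight-point titrations against 0.2 nM LmPYK (E451W) in imidazole buffer pH 7.2 with 0.5 mM PEP, 0.1 mM ADP; 1 h, room temperature. Readout: PKLight luminescence, normalized to neutral DMSO wells.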

The target of experiment [12] is Pyruvate kinase PKM (Homo sapiens) (UniProt P14618). In words: qHTS Assay for Activators of Human Muscle Pyruvate Kinase (AID 954; active = well fitted curve in the direction sought with a large enough effect, not every such curve was filed as active;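 also: 0% = uninhibited enzyme and -100% = no enzyme or full thiadiazolimine inhibition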). An outline of the steps: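 ATP production by PKM2 detected via luciferase luminescence after 1 h room-temperature reaction (0.1 nM enzyme, PEP at Km 0.5 mM, ADP 0.1 mM, pH 7.2 imidazole buffer). Inhibition scaled to no-enzyme control; activation referenced to 0.3 nM enzyme wells.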
Pyruvate kinase PKM (Homo sapiens), sequence (P14618 whole entry, looked up): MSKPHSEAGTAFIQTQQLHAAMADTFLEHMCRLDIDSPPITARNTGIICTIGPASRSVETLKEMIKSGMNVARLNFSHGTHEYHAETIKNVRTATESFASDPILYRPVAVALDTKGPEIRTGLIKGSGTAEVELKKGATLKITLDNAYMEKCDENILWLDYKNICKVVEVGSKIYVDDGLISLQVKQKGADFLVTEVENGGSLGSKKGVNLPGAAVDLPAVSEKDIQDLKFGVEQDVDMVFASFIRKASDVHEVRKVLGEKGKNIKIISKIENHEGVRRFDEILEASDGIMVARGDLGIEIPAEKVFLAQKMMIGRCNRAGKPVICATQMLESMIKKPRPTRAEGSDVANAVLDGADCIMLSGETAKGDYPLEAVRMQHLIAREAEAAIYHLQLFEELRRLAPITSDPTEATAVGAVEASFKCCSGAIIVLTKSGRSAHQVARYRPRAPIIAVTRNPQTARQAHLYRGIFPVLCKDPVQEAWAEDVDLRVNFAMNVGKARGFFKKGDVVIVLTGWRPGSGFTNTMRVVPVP

The target of experiment [13] is Alpha-galactosidase A (Homo sapiens) (UniProt P06280). In words: Counterscreen for Glucocerebrosidase Inhibitors: qHTS Assay for Human alpha-Galactosidase at pH 4.5 (AID 992; active = well fitted curve in the direction sought with a large enough effect; an effect the other way counts as inactive or inconclusive; also: 0% is about no effect). A digest of the protocol: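 Fluorogenic 1536-well qHTS at pH 4.5 (citrate, Tween-20): 2 nM enzyme, 80 uM 4-MU-alpha-galactoside, 20 min room temperature, NaOH/glycine stop. Titration 0.7 nM to 77 uM, data normalized to no-enzyme and full-activity controls, Hill-fitted AC50.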
Alpha-galactosidase A (Homo sapiens), sequence (P06280 whole entry, looked up): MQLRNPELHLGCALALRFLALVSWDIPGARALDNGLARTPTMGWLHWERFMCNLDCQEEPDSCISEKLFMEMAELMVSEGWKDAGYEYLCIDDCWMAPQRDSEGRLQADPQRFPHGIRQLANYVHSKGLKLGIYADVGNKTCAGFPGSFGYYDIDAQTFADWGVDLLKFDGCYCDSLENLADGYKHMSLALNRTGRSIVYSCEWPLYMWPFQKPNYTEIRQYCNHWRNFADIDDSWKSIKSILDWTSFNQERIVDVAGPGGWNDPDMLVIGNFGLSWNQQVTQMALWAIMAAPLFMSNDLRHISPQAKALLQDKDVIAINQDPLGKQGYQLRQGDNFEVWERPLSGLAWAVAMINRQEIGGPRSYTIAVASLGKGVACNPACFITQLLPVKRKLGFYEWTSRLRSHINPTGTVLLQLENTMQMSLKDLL
(The purpose of a counterscreen is to sort out artefacts and off-target activity.)

The target of experiment [14] is alpha-glucosidase (Oryza sativa, rice) (UniProt Q653V4). In words: Counterscreen for Glucocerebrosidase Inhibitors: qHTS Assay for Rice alpha-Glucosidase at pH 5.0 (AID 997; active = well fitted curve in the direction sought with a large enough effect; an effect the other way counts as inactive or inconclusive;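 also: 0% = full activity with enzyme and -100% = basal without enzyme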). A digest of the protocol: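 Endpoint fluorogenic assay at pH 5.0: compounds (0.7 nM to 77 uM) titrated against 4 nM rice enzyme and 400 uM 4-MU-alpha-glucoside for 20 min at room temperature; NaOH/glycine stop, read ex 365/em 440 nm, Hill-fitted AC50.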

The nature of experiment [15]: Confirmation and Secondary Assay for Modulators of Hemoglobin Beta Chain Splicing at IVS2 654 locus (AID 910; active = well fitted curve in the direction sought with a large enough effect; an effect the other way counts as inactive or inconclusive;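 also: HeLa cells stably carrying EGFP split by mutant beta-globin IVS2-654 intron; per-well total GFP intensity by laser scanning cytometry after 2-day treatment; % of control where 0% means no effect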). A digest of the protocol: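 Readout: per-well total peak green fluorescence (488 nm ex, 500–520 nm em) from objects 5–250 µm, reflecting correct splicing of an EGFP-654 reporter. Compounds were applied for 2 days at 37 °C to overnight-plated HeLa EGFP-654 cells; controls were DMSO and 500 nM IVS2-654 PNA.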

Experiment [16] in a line: Confirmation and Secondary Assay for Modulators of Hemoglobin Beta Chain Splicing at IVS2 705 locus (AID 930; active = well fitted curve in the direction sought with a large enough effect; an effect the other way counts as inactive or inconclusive;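 also: HeLa cells stably expressing the EGFP-705 splicing reporter; GFP fluorescence per well restored by corrected splicing of the IVS2-705 intron in EGFP; % of control where 0% means no effect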). A digest of the protocol:
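First, HeLa EGFP-705 cells are seeded at 500/well in Optimem with 2% FCS and left overnight. Next, compound or DMSO is added for 2 days. Finally wells are laser-scanned and total peak GFP intensity scored.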

A number with no mark means an inactive call. Inconclusive results are not listed. Activity calls are given as the source filed them. Unless noted, calls follow the shape of the dose curve; as a rule, active = well fitted curve in either direction with a large enough effect (not every such curve was filed as active); inconclusive = small, poorly fitted or top-dose-only effect, or another doubt; inactive = flat fitted curve, though single readings scatter.

3',5'-cyclic-AMP phosphodiesterase 4B (Homo sapiens), sequence (Q07343 whole entry, looked up): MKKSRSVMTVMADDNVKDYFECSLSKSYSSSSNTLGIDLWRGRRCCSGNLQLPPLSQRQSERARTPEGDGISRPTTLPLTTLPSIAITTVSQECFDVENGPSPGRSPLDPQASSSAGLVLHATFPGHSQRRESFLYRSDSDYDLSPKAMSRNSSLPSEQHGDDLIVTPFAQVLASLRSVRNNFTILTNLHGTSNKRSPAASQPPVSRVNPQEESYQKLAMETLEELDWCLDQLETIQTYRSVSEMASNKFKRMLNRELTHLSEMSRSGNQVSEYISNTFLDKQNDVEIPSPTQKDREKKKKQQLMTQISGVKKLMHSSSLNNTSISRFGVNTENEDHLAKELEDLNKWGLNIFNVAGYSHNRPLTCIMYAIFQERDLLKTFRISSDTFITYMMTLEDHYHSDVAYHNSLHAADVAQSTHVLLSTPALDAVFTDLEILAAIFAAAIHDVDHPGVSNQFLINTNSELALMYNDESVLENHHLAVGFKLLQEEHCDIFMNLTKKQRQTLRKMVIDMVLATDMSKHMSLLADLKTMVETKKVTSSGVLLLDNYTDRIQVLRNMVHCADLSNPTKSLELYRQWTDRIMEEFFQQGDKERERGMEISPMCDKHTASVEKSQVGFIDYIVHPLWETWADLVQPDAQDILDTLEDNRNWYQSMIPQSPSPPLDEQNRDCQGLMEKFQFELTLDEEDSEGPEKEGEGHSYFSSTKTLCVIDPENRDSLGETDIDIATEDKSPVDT
Muscarinic acetylcholine receptor M1 (Rattus norvegicus), sequence (P08482 whole entry, looked up): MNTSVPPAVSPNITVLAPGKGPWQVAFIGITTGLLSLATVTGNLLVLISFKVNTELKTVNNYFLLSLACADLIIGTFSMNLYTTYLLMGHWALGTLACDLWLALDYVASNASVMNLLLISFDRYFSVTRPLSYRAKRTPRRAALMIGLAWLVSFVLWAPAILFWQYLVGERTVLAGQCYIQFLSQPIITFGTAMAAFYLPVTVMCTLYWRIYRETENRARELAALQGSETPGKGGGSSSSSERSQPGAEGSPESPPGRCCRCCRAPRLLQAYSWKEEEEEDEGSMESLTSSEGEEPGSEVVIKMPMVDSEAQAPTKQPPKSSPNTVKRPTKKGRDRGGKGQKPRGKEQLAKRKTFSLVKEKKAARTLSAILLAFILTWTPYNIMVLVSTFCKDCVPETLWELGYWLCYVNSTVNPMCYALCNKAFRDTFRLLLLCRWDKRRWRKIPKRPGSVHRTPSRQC
Cytochrome P450 3A4 (Homo sapiens), sequence (P08684 whole entry, looked up): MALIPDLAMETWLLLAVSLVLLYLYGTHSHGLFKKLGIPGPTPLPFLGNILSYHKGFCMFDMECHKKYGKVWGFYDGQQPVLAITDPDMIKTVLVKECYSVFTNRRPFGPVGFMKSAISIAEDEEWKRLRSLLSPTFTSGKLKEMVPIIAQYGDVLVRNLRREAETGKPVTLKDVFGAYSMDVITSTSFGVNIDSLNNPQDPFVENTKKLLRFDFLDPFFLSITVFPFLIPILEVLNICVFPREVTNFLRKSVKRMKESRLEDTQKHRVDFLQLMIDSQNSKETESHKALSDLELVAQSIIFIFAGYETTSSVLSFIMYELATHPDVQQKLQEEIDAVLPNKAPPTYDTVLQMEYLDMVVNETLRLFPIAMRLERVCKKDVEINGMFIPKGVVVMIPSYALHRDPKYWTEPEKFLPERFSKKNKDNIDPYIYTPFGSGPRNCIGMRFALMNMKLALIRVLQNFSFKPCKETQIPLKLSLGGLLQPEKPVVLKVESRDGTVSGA
Pyruvate kinase (Leishmania mexicana), sequence (Q27686 2-499 E452W): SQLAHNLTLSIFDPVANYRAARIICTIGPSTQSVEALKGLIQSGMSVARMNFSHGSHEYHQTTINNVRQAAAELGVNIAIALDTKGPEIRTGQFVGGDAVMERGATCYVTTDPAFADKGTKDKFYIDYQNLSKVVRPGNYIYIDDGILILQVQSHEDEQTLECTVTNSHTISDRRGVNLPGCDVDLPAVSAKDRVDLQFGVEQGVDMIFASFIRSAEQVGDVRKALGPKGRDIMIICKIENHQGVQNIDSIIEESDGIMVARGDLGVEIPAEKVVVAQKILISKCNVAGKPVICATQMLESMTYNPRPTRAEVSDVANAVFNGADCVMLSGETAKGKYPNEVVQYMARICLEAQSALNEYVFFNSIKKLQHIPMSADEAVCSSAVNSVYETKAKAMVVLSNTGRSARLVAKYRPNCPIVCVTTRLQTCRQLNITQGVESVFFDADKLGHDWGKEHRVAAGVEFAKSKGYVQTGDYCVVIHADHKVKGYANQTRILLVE

In the case of `CC[C@H](c1ccccc1)c1cc(C(C)(C)C)cc(C(C)(C)C)c1O`, the results for the activity change, negative = inhibition in experiment [1] and in experiment [5] were 7.36% [at 7.69 µM] and 6.57% [at 11.4 µM], respectively. The activity, negative = inhibition in experiment [2] was 3.9% [at 7.69 µM]. For the same compound, the values for the Potency in experiment [3] and in experiment [4] were > 46 µM and > 9.22 µM, respectively. In [6], the Potency entry was “inactive”. The activity change, positive = activation in [7] was -33% [at 11.4 µM].

Consider `O[Si@](CCCN1CCCCC1)(c1ccc(F)cc1)C1CCCCC1`, for which, in experiment [1], the activity change, negative = inhibition was 11.3% [at 38 µM]. Besides, the activity, negative = inhibition in experiment [2] was 1.42% [at 38 µM]. Moreover, the Potency in experiment [3] is > 46 µM; in [4], > 46 µM; in experiment [10], 0.178 µM (active). The Potency entry in experiment [5], in experiment [6], in experiment [9] and in experiment [11] was “inactive” each time. In addition, the compound was classed as inactive in experiment [8], in [12], in experiment [13] and in experiment [14].

Turning to `CC1(C)Cc2c(c(-c3ccco3)[nH]c(=O)c2C#N)CS1`, the activity change, negative = inhibition in experiment [1] was -2.31%. In addition, the activity, negative = inhibition in experiment [2] is 11.6%. The Potency in experiment [3] is > 20.6 µM.

On to `CC(C)C1=C2OC(N)=C(C#N)C(C#N)=C2C(C)CC1` (stereo unspecified), for which, in experiment [1], the activity change, negative = inhibition is -2.44%. For the same compound, the activity, negative = inhibition in experiment [2] is 5.25%. Also, the Potency in experiment [3] was > 20.6 µM.

For the compound `COc1ccc(CCn2c(=N)c(C(=O)NCc3ccco3)cc3c(=O)n4ccccc4nc32)cc1`, in experiment [1], the activity change, negative = inhibition was -1.64%. In addition, the activity, negative = inhibition in [2] was 2.96%. Also, the Potency in experiment [3] was > 20.6 µM.

Take `Cc1cccc(CNc2ccnc(-c3ccc(N(C)C)cc3)n2)c1`: the activity change, negative = inhibition in [1] was -16% [at 7.69 µM]. The activity, negative = inhibition in experiment [2] is -22.6% [at 7.69 µM]. Besides, the Potency in [3] and in experiment [4] was > 46 µM in each case. Also, the Potency result in experiment [5], in [15] and in experiment [16] was “inactive” throughout.

Consider `CSc1nc2[nH]c3c(c2c2nnnn12)CCCC3`, for which the activity change, negative = inhibition in experiment [1] was -20.6%. For the same compound, the activity, negative = inhibition in experiment [2] is -10.8%. For the same compound, in experiment [3], the Potency was > 20.6 µM.

`CCOC(=O)c1[nH]c2ccc(OC)cc2c1NC(=O)CCN1CCc2ccccc2C1`: the activity change, negative = inhibition in [1] was -5.08%. The activity, negative = inhibition in [2] is -3.49%. Further, the Potency in [3] was > 20.6 µM.

Turning to `COc1ccc(CCNc2oc(COc3ccccc3)nc2C#N)cc1`, in [1], the activity change, negative = inhibition is -23%. The activity, negative = inhibition in [2] is -23.3%. In addition, in experiment [3], the Potency was > 20.6 µM.

Regarding `C[N+](C)(C)CCN(Cc1cccs1)c1ccccn1`, the activity change, negative = inhibition in experiment [1] is -6.68% [at 7.69 µM]; in experiment [5] it was 0.454% [at 11.4 µM]. Further, in experiment [2], the activity, negative = inhibition was -4.68% [at 7.69 µM]. Besides, the values for the Potency in experiment [3] and in [4] were > 46 µM and > 9.22 µM, respectively. Moreover, the Potency result in experiment [6] is “inactive”.

Source of the values: PubChem BioAssay (NCATS).
